G9a block = qHTS Assay for Inhibitors of Histone Lysine Methyltransferase G9a | G9a H3K9 monomethylation, AlphaScreen, 2 h | Histone-lysine N-methyltransferase EHMT2 (Homo sapiens), Q96KQ7 | Potency, µM (top dose mostly 102 µM), most hits filed as inhibitors | 350,000 tested, 8.8% active; further: nearly all actives have a fitted effect of over 75% in size
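Signal arises when biotinylated H3K9 peptide, once monomethylated, bridges streptavidin donor and antibody-captured acceptor beads. Enzyme at 20 nM was preincubated 15 min with test compounds; peptide 500 nM and SAM 20 uM then reacted for 2 h.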
HP1b binding inh = HTS for Inhibitors of HP1-beta Chromodomain Interactions with Methylated Histone Tails | Chromobox protein homolog 1 (Homo sapiens), P83916 | AlphaScreen HP1-beta / biotin-H3K9me3 peptide binding | Potency, µM (highest dose often 114 µM), usual class: inhibitors | 390,000 tested, 0.56% active | AID 540317, 2011; further: nearly all actives have a fitted effect of over 70% in size
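AlphaScreen: HP1-beta (50 nM) preformed 30 min with biotin-H3(1-18)K9me3 peptide (50 nM) in PBS pH 7.4, 0.01% Tween-20. Compound added for 30 min at RT, then streptavidin donor/nickel chelate acceptor beads (10 ug/mL) for 30 min.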
BAZ2B block = qHTS Assay for Inhibitors of BAZ2B | AlphaScreen BAZ2B-H3K14Ac peptide displacement | Bromodomain adjacent to zinc finger domain protein 2B (Homo sapiens), Q9UIF8 | Potency, µM (doses to about 114 µM), actives largely listed as inhibitors | 360,000 tested, 4.4% active | AID 504333, 2011; further: nearly all actives have a fitted effect of over 60% in size
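Compounds, titrated to a top concentration of 110 uM, were incubated 30 min at room temperature with preformed BAZ2B/acetyl-K14 H3 peptide complex (50 nM each). Proximity signal was measured by AlphaScreen after 20 min with beads.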
JMJD2A Tudor = qHTS Assay for Inhibitors of JMJD2A-Tudor Domain; AlphaScreen JMJD2A-Tudor / H3K4me3 peptide binding; 390,000 tested, 4.4% active; Potency, µM (highest dose often 114 µM), hits mostly inhibitors; further: nearly all actives have a fitted effect of over 50% in size
Six1-Eya2 blk = qHTS Assay for Inhibitors of the Six1/Eya2 Interaction | AID 651725, 2012 | Homeobox protein SIX1 (Homo sapiens) + Protein phosphatase EYA2 (Homo sapiens), … | AlphaScreen GST-Six1/His-Eya2 binding, biochemical; stronger effect = lower value | activity change, % (test concentration not listed) | 360,000 tested, 0.56% active; in the data active means activity change below about -65%; inconclusive means mostly about -30% to -63%
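AlphaScreen luminescence read after one hour at 37 °C in darkness. Pin-transferred compounds met GST-Six1 and His-Eya2 protein (5X stock 250 nM/500 nM) plus glutathione donor and Ni-chelate acceptor beads (5X, 50 ug/mL).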
CtBP-E1A inh = qHTS Assay for Inhibitors of the CtBP/E1A Interaction | CtBP / adenovirus E1A interaction (AlphaScreen) | AlphaScreen GST-E1A/His-CtBP binding, 1536-well; stronger effect = lower value | activity change, % (test concentration not listed) | 340,000 tested, 0.49% active | AID 651724, 2012; in the data active means activity change below about -65%; inconclusive means mostly about -30% to -63%
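Steps: dispense buffer (Tris pH 8.0, NaCl 300 mM, TCEP 1 mM, BSA, Tween 20); add 5X protein mix (GST-E1A, His-CtBP, 125 nM each); pin 23 nL compound; 2 h at 37 °C, dark; add 5X beads (50 ug/mL); 1 h; read.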
Hits are given with their value; [ ] = another dose, or the depositor's remark. Only some compounds are listed: those with a hit (about 10% of all), similar ones and a draw of the others. Unless noted, the call rests on the fitted dose curve; in most records, active means well fitted inhibition curve with a large enough effect; inconclusive means small, poorly fitted or top-dose-only effect; inactive means no such curve, though single readings can be large or run the other way.

Results for O=C(NC1CCCC1)C(c1ccncc1)N(Cc1ccco1)C(=O)c1ccc(-c2ccccc2)[nH]1 (stereo not given) ?
G9a block: inconclusive; HP1b binding inh: inconclusive; BAZ2B block: 35µM; JMJD2A Tudor: inconclusive; Six1-Eya2 blk: inactive; CtBP-E1A inh: inactive

Results for COCCNC(=O)c1onc(CSc2ccccn2)c1C(=O)NCCOC ?
HP1b binding inh: inactive; JMJD2A Tudor: inactive; Six1-Eya2 blk: inactive; CtBP-E1A inh: inactive

Results for CN(C)CC(=O)c1ccc(-c2ccccc2)cc1 ?
G9a block: 32µM; HP1b binding inh: inactive; JMJD2A Tudor: inactive; Six1-Eya2 blk: inactive; CtBP-E1A inh: inactive

How did COc1ccccc1Nc1nc(C)cc(C)n1 do in these assays?
G9a block: inactive; HP1b binding inh: inactive; BAZ2B block: inactive; JMJD2A Tudor: inactive; Six1-Eya2 blk: inactive; CtBP-E1A inh: inactive

Results for N#CCCN(Cc1ccccc1)C(=S)Nc1ccccc1 ?
G9a block: inactive; HP1b binding inh: inconclusive; BAZ2B block: inactive; JMJD2A Tudor: inactive; Six1-Eya2 blk: inactive; CtBP-E1A inh: inactive

How did CCSc1nc(N)c(C#N)c(-c2ccccc2Cl)c1C#N do in these assays?
G9a block: 15.8µM; HP1b binding inh: inactive; BAZ2B block: inactive; JMJD2A Tudor: inactive; Six1-Eya2 blk: inactive; CtBP-E1A inh: inactive

Results for C=CCSC(=S)NC1CCS(=O)(=O)C1 (stereo not given) ?
G9a block: 50µM; HP1b binding inh: inactive; BAZ2B block: inactive; JMJD2A Tudor: inactive; Six1-Eya2 blk: inactive; CtBP-E1A inh: inactive

How did CCCc1cc(-c2[nH]ncc2-c2ccc3c(c2)OCCCO3)c(O)cc1O do in these assays?
G9a block: inactive[12.7 µM]; HP1b binding inh: inactive; BAZ2B block: inconclusive; JMJD2A Tudor: 40µM; Six1-Eya2 blk: inactive; CtBP-E1A inh: inactive

How did Cc1ccc(C(=O)Nc2cccc(O)c2)cc1S(=O)(=O)N1CCCCCC1 do in these assays?
G9a block: inactive; HP1b binding inh: inactive; BAZ2B block: inactive; JMJD2A Tudor: inactive; Six1-Eya2 blk: inconclusive; CtBP-E1A inh: inactive

How did O=S(=O)(N/N=C/c1ccc(Cl)cc1)c1ccc(Cc2ncc(C(F)(F)F)cc2Cl)s1 do in these assays?
G9a block: 28µM; HP1b binding inh: inactive; BAZ2B block: inactive; JMJD2A Tudor: inconclusive; Six1-Eya2 blk: inactive; CtBP-E1A inh: inactive

Results for CCOC(=O)/C(=C/c1ccccc1)NC(=O)c1ccco1 ?
G9a block: inactive; HP1b binding inh: inactive; BAZ2B block: inactive; JMJD2A Tudor: inactive; Six1-Eya2 blk: inactive; CtBP-E1A inh: inactive

Results for CC(=O)Nc1cccc(NC(=O)Cc2csc(COc3cccc(C)c3)n2)c1 ?
G9a block: inactive; HP1b binding inh: inactive; BAZ2B block: inactive; JMJD2A Tudor: inactive

What do the screens show for `Oc1cc2c(cc1CN1CCN(c3ncccn3)CC1)OCO2`?
G9a block: 4µM; HP1b binding inh: inactive; BAZ2B block: inactive; JMJD2A Tudor: inconclusive; Six1-Eya2 blk: inactive; CtBP-E1A inh: inactive

What do the screens show for `CC1(C)CC(N2CCCC2)=CC(=[N+]2CCCCCC2)C1`?
G9a block: inconclusive; HP1b binding inh: inactive; BAZ2B block: inconclusive; JMJD2A Tudor: inconclusive; Six1-Eya2 blk: inactive; CtBP-E1A inh: inactive

How did COc1ccc(S(=O)(=O)c2ccccc2)cc1NS(=O)(=O)c1cccc(C(=O)O)c1 do in these assays?
G9a block: inactive[2.33 µM]; HP1b binding inh: inactive; BAZ2B block: inconclusive; JMJD2A Tudor: inconclusive; Six1-Eya2 blk: inactive; CtBP-E1A inh: inactive

Results for Cc1cc(NC(=O)CCC(=O)N(c2cccc(F)c2)C(C(=O)NC2CCCC2)c2ccc(C)o2)no1 (stereo not given) ?
G9a block: inactive; HP1b binding inh: inactive; BAZ2B block: inactive; JMJD2A Tudor: inactive; Six1-Eya2 blk: inactive; CtBP-E1A inh: inactive

Results for C=C(C)Cc1c(C)c(C#N)c2[nH]c3ccccc3n2c1=O ?
G9a block: inactive; HP1b binding inh: inactive; BAZ2B block: inactive; JMJD2A Tudor: inactive; Six1-Eya2 blk: inactive; CtBP-E1A inh: inactive

Results for COc1ccccc1C(=O)NC(=O)CSc1nnc(N)s1 ?
G9a block: inactive[12.7 µM]; HP1b binding inh: inactive; BAZ2B block: inconclusive; JMJD2A Tudor: inconclusive; Six1-Eya2 blk: inactive; CtBP-E1A inh: inactive

What do the screens show for `Cc1cccc(C(=O)N/C(=C\c2ccco2)C(=O)N2CCCCCC2)c1`?
G9a block: inconclusive; HP1b binding inh: inactive; BAZ2B block: inactive; JMJD2A Tudor: inactive; Six1-Eya2 blk: inactive; CtBP-E1A inh: inactive

Results for Cc1ccc(C(=O)N(C)c2ccc(OCC(=O)N3c4ccc(C)cc4C4CN(C)CCC43)cc2)cc1 (stereo not given) ?
G9a block: inactive; HP1b binding inh: inactive; BAZ2B block: inactive; JMJD2A Tudor: inactive; Six1-Eya2 blk: inactive; CtBP-E1A inh: inactive

Results for CCN(CC)C(=O)Cn1c(=O)cc(C)c2c(C)nn(-c3ccc(C)cc3)c21 ?
G9a block: inactive; HP1b binding inh: inconclusive; BAZ2B block: inactive; JMJD2A Tudor: inactive

What do the screens show for `CC1(C)Cc2c(sc3nnn(Cc4ccc(Cl)cc4)c(=O)c23)CO1`?
G9a block: inconclusive; HP1b binding inh: inactive; BAZ2B block: inactive; JMJD2A Tudor: inactive; Six1-Eya2 blk: inactive; CtBP-E1A inh: inactive

How did CCCCCCCCN1C(=O)[C@H](CC(=O)NCCCN2CCCC2=O)C[C@@]2(C(=O)OCC)CCCC=C12 do in these assays?
Six1-Eya2 blk: inactive; CtBP-E1A inh: inactive

How did Cc1cc2c(s1)c1cnn(Cc3ccccc3)c(=O)c1n2C do in these assays?
JMJD2A Tudor: inactive

How did CCOC(=O)N1CCN(CC(=O)Nc2cc(OC)c(OC)cc2C#N)CC1 do in these assays?
G9a block: inactive; HP1b binding inh: inactive; BAZ2B block: inactive; JMJD2A Tudor: inactive; Six1-Eya2 blk: inactive; CtBP-E1A inh: inactive

Results for NC(=O)CSc1nnc(Cc2csc(Nc3ccccc3)n2)n1Cc1ccccc1 ?
G9a block: 35µM; HP1b binding inh: inactive; BAZ2B block: inactive; JMJD2A Tudor: inconclusive; Six1-Eya2 blk: inactive; CtBP-E1A inh: inactive

How did COc1cc(C(CCN2CCCC(C)C2)c2c(OC)cc(OC)c3c(C)cc(=O)oc23)cc(OC)c1OC (stereo not given) do in these assays?
HP1b binding inh: inconclusive; JMJD2A Tudor: inactive

What do the screens show for `O=C(c1ccco1)N1CCN(C(=O)c2cc3c(s2)-c2ccccc2OC3)CC1`?
G9a block: 45µM; HP1b binding inh: inactive; BAZ2B block: inconclusive; JMJD2A Tudor: inactive; Six1-Eya2 blk: inactive; CtBP-E1A inh: inactive

How did CCOc1cccc(C2c3c(oc4ccc(F)cc4c3=O)C(=O)N2c2cc(C)ccn2)c1 (stereo not given) do in these assays?
G9a block: inactive; HP1b binding inh: inactive; BAZ2B block: inactive; JMJD2A Tudor: inactive

Compound activity: PubChem BioAssay, National Center for Advancing Translational Sciences (NCATS)
